In PubChem BioAssay AID2284364 (EPA ToxCast):
Several values for one entry are separate records, joined by “and”; a condition that tells them apart may be missing. Identical values can stand only once. Activity calls are given as the source filed them. The calls were made as follows: active = hit-call score of the fitted dose curve at least 0.9, where 1 is the maximum; inactive = score below 0.9.

biological target: Peroxisome proliferator-activated receptor gamma (Homo sapiens) (UniProt P37231); experiment: ERF_US_NR_hPPARG: Eurofins (ERF) Nuclear Receptor (NR) Cell Based Protein-Protein Interaction LeadHunter Assay for human Peroxisome Proliferator-activated Receptor-gamma (PPARg) Agonism
Sequence (P37231 whole entry, looked up): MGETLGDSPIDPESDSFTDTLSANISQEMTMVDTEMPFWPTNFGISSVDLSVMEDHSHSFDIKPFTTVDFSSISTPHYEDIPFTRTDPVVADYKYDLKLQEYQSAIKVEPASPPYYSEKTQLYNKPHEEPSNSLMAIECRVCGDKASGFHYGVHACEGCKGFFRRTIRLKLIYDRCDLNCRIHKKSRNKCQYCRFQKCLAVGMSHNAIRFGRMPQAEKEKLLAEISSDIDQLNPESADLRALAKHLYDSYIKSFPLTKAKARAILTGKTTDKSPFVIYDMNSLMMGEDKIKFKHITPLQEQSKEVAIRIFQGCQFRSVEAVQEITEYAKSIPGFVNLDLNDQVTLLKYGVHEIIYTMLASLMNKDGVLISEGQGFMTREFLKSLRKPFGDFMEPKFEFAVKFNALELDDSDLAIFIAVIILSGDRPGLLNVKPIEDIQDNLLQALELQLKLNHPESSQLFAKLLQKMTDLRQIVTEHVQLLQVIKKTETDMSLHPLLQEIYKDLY
Protocol: ERF_US_NR_hPPARG is a cell-based, single-readout assay that uses extracted gene-proteins in a cell-line assay. Measurements were taken 5 hours after chemical dosing in a 384-well plate. See PPARgamma Human NHR Cell Based Agonist Protein-Protein Interaction Assay, DiscoverX.ERF_US_NR_hPPARG is an assay component calculated from the ERF_US_NR_hPPARG assay. It is designed to measure […] using a type of binding reporter as detected by scintillation counting with radiometry technology.Data from the assay component ERF_US_NR_hPPARG was analyzed at the assay endpoint, ERF_US_NR_hPPARG, in the positive analysis fitting direction relative to DMSO as the negative control and baseline of activity. Using a type of binding reporter, gain-of-signal activity can be used to understand changes in binding as they relate to gene PPARG. To generalize the intended target to other relatable targets, this assay endpoint is annotated to the nuclear receptor intended target family, where the subfamily is non-steroidal.
Cells were seeded in a total volume of 20 uL into white walled, 384-well microplates and incubated at 37C overnight prior to testing.Briefly, intermediate dilution of sample stocks was performed to generate 5X sample in assay buffer. 5 uL of 5X sample was added to cells and incubated at 37C for 300 minutes. Final assay vehicle concentration was 1%. The results are expressed as a percent efficacy of the control ligand.

`O=C(CC(=O)C(F)(F)C(F)(F)C(F)(F)F)c1cccs1` was tested. Which AC50 did it give?
The AC50 was 21.7 µM (active) and 23.7 µM (active).

`O=C(O)CCC(F)(F)C(F)(F)C(F)(F)F` was tested. Which outcome did it give?
Its outcome is “inactive”.

`NC(=O)c1nc(-c2cccc(-c3cc(F)ccc3OCC(F)(F)C(F)(F)F)c2)n[nH]1` was tested. Which outcome did it give?
The outcome was “inactive”.
